An excerpt weighted towards active compounds, which were near 12% of everything screened.
Lmaj promast – Leishmania major promastigote growth inhibition; Leishmania major promastigotes, resazurin fluorescence viability; inhibition, % at 10 µM; 200,000 compounds, 9% hits; AID 1063; in the data active = inhibition above about 50%;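 also: promastigotes grown with compound for 44 hours at 28 °C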
WT yeast gro inh – growth inhibition of WT yeast, mitochondrial fusion screen | 190,000 compounds, 2.1% hits | mitochondrial fusion phenotypic screen, WT strain | inhibition, % at 10 µM; in the data active = inhibition above about 58%; tested in S. cerevisiae
Arbovirus anti – blocks arbovirus infection; arbovirus infection cell-based antiviral screen; inhibition, % at 10 µM; 200,000 compounds, 0.37% hits; AID 1251; in the data active = inhibition above about 30%
CHOP inhibitor – blocks CHOP induction under ER stress | CHO-K1 CHOP-promoter luciferase, tunicamycin-induced, 15-18 h | inhibition, % at 10 µM | 220,000 compounds, 3.8% hits | AID 2732;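 active = compounds that reduced the stress-induced luciferase reporter signal by more than about 70% of percent inhibition, limit read from the data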;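 also: 0% = tunicamycin plus vehicle and 100% = wells without tunicamycin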
* = called active by the depositor; / = no result shown.

SMILES	Lmaj promast	WT yeast gro inh	Arbovirus anti	CHOP inhibitor
COc1ccc(OCC(=O)N2CCN(Cc3c[nH]c4ccccc34)CC2)cc1	-0.6	-3.2	21.4	-13.3
C[C@]12CC[C@H]3[C@@H](CCC4C[C@H](O)CC[C@@]43C)[C@@H]1CC[C@@H]2O (stereo partly drawn)	/	/	/	-8.6
O=C(c1ccc2c3c(cccc13)CC2)C1CCCN(Cc2ncc[nH]2)C1 (stereo not drawn)	48.4	7.2	6.8	37.1
CCCC(C)C1(CC)C(=O)NC(=Nc2ccc(OC)cc2)NC1=O (stereo not drawn)	0.2	-3.9	-13.5	2.6
COc1ccc(OCC(=O)N2CCN(C3CCC(c4ccccc4)CC3)CC2)cc1 (stereo not drawn)	59.9*	-39.2	-10.7	16.3
CCOP(=O)(OCC)C1(C(=O)O)CCCC1	/	/	/	14.6
O=C1NC(=O)N(c2ccccc2)C(=O)/C1=C\C=C\c1ccccc1	/	/	/	80.9*
COCCCn1c(N)c(C(=O)NCc2ccco2)c2nc3ccccc3nc21	/	/	/	-69.7
CCC1CCCCN1CC(=O)c1ccc(OC(F)F)cc1 (stereo not drawn)	-8.5	-11.4	-1.2	-27.0
Cc1ccc2c(c1)CC1(CN2C)C(=O)NC(=O)N(CCc2ccccc2)C1=O (stereo not drawn)	-3.9	29.4	6.8	91.4*
O=C1Nc2ccccc2/C1=C/c1cnc[nH]1	98.1*	-11.6	-8.7	31.9
Cc1c2ccncc2c(C)c2c1[nH]c1ccccc12	100.3*	66.3*	-44.7	68.9
C=CCn1c(O)c(C(C)=NCC2CCCO2)c(=O)[nH]c1=O (stereo not drawn)	/	/	/	4.6
CCOc1ccc(N=Cc2c(O)n(CCc3ccc(OC)c(OC)c3)c(=O)[nH]c2=O)cc1	/	/	/	89.9*
CCN(CC)CC(O)c1ccc(C2CCCC2)cc1 (stereo not drawn)	94.5*	-0.6	-25.8	9.6
CCC(C)NC(=O)c1c(N)n(Cc2ccc3c(c2)OCO3)c2nc3ccccc3nc12 (stereo not drawn)	65.2*	-1.9	-11.6	/
CCc1ccc(CN2CCN(Cc3ccc(SC)cc3)CC2)cc1	89.3*	47.7	24.4	64.3
COc1ccc(N=Cc2c(O)n(CC3CCCO3)c(=O)[nH]c2=O)cc1 (stereo not drawn)	1.6	-15.5	-20.8	-13.8
O=C1CN(C(=O)CN2CCCCC2)C(c2ccccc2)c2cc(Br)ccc2N1 (stereo not drawn)	98.3*	16.4	13.5	-7.5
CCC(C)NC(=O)c1c(N)n(CCCOC)c2nc3ccccc3nc12 (stereo not drawn)	13.7	4.5	-25.6	26.3
CCOC(=O)C1CCN(/C=C2/C(=O)NC(=O)N(c3cccc(C)c3C)C2=O)CC1	54.4*	-16.0	3.5	-12.0
CCN(CC)C(=O)N[C@@H]1C[C@@H]2c3cccc4[nH]cc(c34)C[C@H]2N(C)C1	/	/	/	-5.2
CN(C)CCOC(=O)c1cn(Cc2ccccc2)c2ccccc12	100.2*	-28.6	-10.4	13.0
COc1cc(-n2c(=S)[nH]c3ccccc3c2=O)c(Cl)cc1Cl	5.3	-16.8	-4.0	30.9
COc1ccc(C2=NCc3nnc(C)n3-c3ccc(Cl)cc32)cc1Cl	8.4	-28.9	-27.2	-4.7
SMILES	Lmaj promast	WT yeast gro inh	Arbovirus anti	CHOP inhibitor
CC1CCN(C(=O)C(C)Cl)CC1 (stereo not drawn)	-4.2	0.1	3.7	4.3
Cc1cc(/C=C2\C(=O)NC(=O)N(c3ccc(Cl)cc3)C2=O)c(C)n1C	-2.5	-4.2	5.9	79.5*
O=C(COc1ccc2ccccc2c1)N1CCN(CC2CC3C=CC2C3)CC1 (stereo not drawn)	57.6*	-3.2	5.0	48.5
C[C@]12Cc3cn4c(nc3C=C1CCC1C2CC[C@@]2(C)[C@H]1CC[C@@]2(O)C#N)nc1ccccc14 (stereo partly drawn)	/	/	/	7.1
CCCCn1c(O)c(C=NC2CC3CCC2(C)C3(C)C)c(=O)[nH]c1=O (stereo not drawn)	28.2	7.6	-5.6	95.3*
COc1ccc(OCC(=O)N2CCN(C/C=C/c3ccccc3)CC2)cc1	73.5*	20.3	5.1	8.8
Cc1ccc(OCC(=O)N2CCN(Cc3ccc4c(c3)OCO4)CC2)cc1C	89.2*	55.4	-9.8	9.9
O=c1[nH]c(=O)n(CCC2=CCCCC2)c(O)c1/C=N/N1CCOCC1	/	/	/	1.8
O=[N+]([O-])c1cc(-c2ccc([As](=O)(O)O)cc2)ccc1[As](=O)(O)O	/	/	/	-3.2
Nc1c(C(=O)NCCN2CCOCC2)c2nc3ccccc3nc2n1Cc1ccco1	18.4	9.7	10.1	34.6
O=C(c1ccc2c3c(cccc13)CC2)C1CCCN(CC2CC2)C1 (stereo not drawn)	98.9*	17.6	-22.9	25.4
COc1ccc(-n2c(O)c(C(C)=NCCc3c[nH]c4ccccc34)c(=O)[nH]c2=O)cc1	/	/	/	30.8
CNC(=O)O/N=C(\C)Cc1nnn(-c2cc(C)on2)n1	/	/	/	22.1
O=c1[nH]c(=O)n(CCC2=CCCCC2)c(O)c1/C=N/Nc1cccc2ccccc12	/	/	/	71.4*
Cc1cccc(C)c1NC(=O)c1cccn(Cc2ccc3c(c2)OC(F)(F)O3)c1=O	31.2	60.8*	-34.0	85.9*
CCC1(CCc2ccncc2)C(=O)NC(=O)NC1=O	-5.0	-7.7	4.2	4.3
O=Cc1cn(Cc2ccccc2[N+](=O)[O-])c2ccccc12	50.4*	4.3	2.5	23.6
CCCCCOc1ccc(C)cc1CN(CCCl)CCCl	/	/	/	26.8
CCN(CC)C1=NC(=[N+](CC)CC)c2ccccc21	99.9*	-0.4	-3.4	-17.6
O=C(N/N=C/c1c(O)n(Cc2ccco2)c(=O)[nH]c1=O)c1ccccc1O	/	/	/	-31.0
CN1C(=O)c2ccccc2NC(=O)[C@]12O[C@@H]2c1ccccc1	-15.4	-3.4	2.9	13.7
CC(C)c1ccc(N2C(=O)NC(=O)/C(=C/C=C/c3ccco3)C2=O)cc1	94.1*	-7.2	7.1	103.2*
CCCCn1c(O)c(/C(C)=N/NC(=O)Nc2ccccc2)c(=O)[nH]c1=O	/	/	/	-0.2
C/C(=C/C=C/[C@@H](C)C(=O)O)[C@H]1CN[C@H](C(=O)O)[C@H]1CC(=O)O	-2.7	-18.4	2.5	8.5
COC1=CC(=O)OC(/C=C/c2ccccc2)C1 (stereo not drawn)	-10.7	8.4	8.3	3.5
SMILES	Lmaj promast	WT yeast gro inh	Arbovirus anti	CHOP inhibitor
CC(=O)c1ccc(-c2ccccc2)cc1	-2.8	8.1	0.0	24.1
CC1CCC(C(C)C)C(OC(=O)COC(=O)c2ccccc2N)C1 (stereo not drawn)	55.0*	60.0*	4.9	60.6
CN1C2CCC1CC(OC(=O)c1ccc(Cl)cc1)C2 (stereo not drawn)	97.2*	-4.6	-10.1	-3.2
Nc1c(C(=O)OCc2ccccc2)c2nc3ccccc3nc2n1Cc1cccs1	69.2*	9.6	1.6	30.6
CCC(C)OC(=O)c1c(N)n(Cc2cccs2)c2nc3ccccc3nc12 (stereo not drawn)	90.8*	17.6	-9.3	32.1
N[C@@H](Cn1cc(I)c(=O)[nH]c1=O)C(=O)O	/	/	/	-6.8
CCc1ccccc1N1C(=O)NC(=O)/C(=C\c2cc(C)n(C)c2C)C1=O	54.0*	-10.8	-3.5	27.9
